# Test results reported in PubChem BioAssay (NCI).
# About 83,000 compounds went through this panel and 20% of them were active in at least one assay; those are over-represented in the sample as a whole.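 Compound tested at a single concentration for 48 hours in 96-well plates; a percent growth value below 10 was scored as active.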 A number with no mark means an inactive call. Activity calls are given as the source filed them.
# System: UACC-257 melanoma
# Experiment: NCI-60 one-dose screen, 48 h (100 = growth as untreated, 0 = no growth, -100 = all killed)
# Conditions: 10 µM unless noted
row,SMILES,growth
1,CC[N+](CC)=c1cc2oc3cc(N(C)C)ccc3nc-2cc1C,-28% (active)
2,CC(C)NCCCNC1=C(Cl)C(=O)c2ccccc2C1=O,3.04% (active)
3,Clc1ccccc1-c1nc2ccccc2[nH]1,113%
4,COc1ccc(-c2nc(/C=N/Nc3cc(C)nc4ccc(Cl)cc34)c(C)o2)cc1,104%
5,CC(C)(C)n1cc(-c2ccnc(NCCNS(=O)(=O)c3ccc(Cl)cc3)c2)c(-c2cccc(O)c2)n1,64.8%
6,COc1ccc(-c2cn(-c3cccc(C(=O)/C=C/c4cc(OC)c(OC)c(OC)c4)c3)c(=O)[nH]2)cc1OC,80.1%
7,COc1ccc2[nH]c(C(=O)OCc3ccc4c(Cl)cc(Cl)c(O)c4n3)cc2c1,-77.3% (active)
8,CCNc1nc(S(=O)(=O)CC)nc2ccccc12,85.5%
9,CC1=NC2=CC=CC3=NC(C(Cl)(Cl)Cl)=NC(=N1)N23,63.9%
10,COc1ccc(Nc2nc(N)nc3c2CCN(Cc2ccc(OC)cc2OC)C3=O)cc1,88.3%
11,C=C1CC2(OC1=O)C(=O)N(CCCN1C(=O)C3(CC(=C)C(=O)O3)c3ccccc31)c1ccccc12 (stereo unspecified),30.4%
12,OCc1ncc(-c2ccccc2)s1,105%
13,CC(C)CC1NC(C)(C)CO1 (stereo unspecified),112%
14,O=C1Nc2ccc3c(c2/C1=C\c1cc2c(cc1Br)OCO2)OCO3,58.3%
15,COc1ccc(C(=O)N2NC(=O)/C(=C/c3ccccc3F)N=C2c2ccccc2)cc1,99.7%
16,CCOC(=O)NNC(=S)Nc1ccccc1,102%
